From PubChem BioAssay (NCATS)
Results filed as inconclusive are left out. The source made the active and inactive calls. The call rests on the fitted dose curve; in most records, active means well fitted inhibition curve with a large enough effect; inconclusive means small, poorly fitted or top-dose-only effect; inactive means flat fitted curve, though single readings scatter.

How the values were obtained:
Assay in all cases: Cytotoxic Profiling of Annotated Libraries Using Quantitative High-Throughput Screening (AID 1296008); further: nearly all actives have a fitted effect of over 60% in size
Settings in all cases: Five cell lines viability, CellTiter-Glo ATP luminescence, 48-72 h; max response: stronger effect = lower value
[1] = tested on: CRL-7250
Outline: (§1)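 Cytotoxicity was measured as CellTiter-Glo ATP luminescence, read after 10 min at room temperature. Compound treatment of the cells lasted 48 or 72 hr at 37 degrees Celsius in a qHTS format.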

[2] = tested on: HEK293
Outline: as §1

[3] = tested on: HaCat
Outline: as §1

[4] = tested on: KB-3-1
Outline: as §1

[5] = tested on: NIH3T3
Outline: as §1

Measured: max response
On the % scale 0 is the no-effect control and ±100 the full control effect.

C[C@@H](NC(=O)c1cc(C(=O)N[C@@H](Cc2ccccc2)[C@H](O)CNC2CC2)cc(N(C)S(C)(=O)=O)c1)c1ccccc1
inactive: [1] 2.97% | [2] -6.18% | [3] | [4] -1.48% | [5]

CC(C)C1NC(=O)C(CC2(O)c3ccccc3N3C(=O)C(Cc4ccccc4)NC32)NC1=O (stereo not given)
inactive: [1] | [2] -4.45% | [3] | [4] | [5]

CC(=O)O[C@@H]1[C@@H](O)[C@H](C)O[C@@H](O[C@H]2[C@@H]3C=CO[C@@H](O[C@@H]4O[C@H](CO)[C@@H](O)[C@H](O)[C@H]4OC(C)=O)[C@@H]3[C@@]3(CO)O[C@@H]23)[C@@H]1OC(=O)/C=C/c1ccc(O)cc1
inactive: [1] 0.704% | [2] 2.14% | [3] | [4] | [5]

O=C(/C=C/c1ccc(O)cc1)OC[C@H]1O[C@H](O[C@@]2(CO)O[C@@H](CO)[C@H](O)[C@H]2O)[C@H](O)[C@@H](O)[C@@H]1O
inactive: [1] | [2] | [3] 1.8% | [4] | [5] -0.438%

CC(=O)OCC1OC(O[C@H]2CC[C@@]3(C)C(CC[C@]4(C)C3CC=C3[C@@H]5CC(C)(C)CC[C@]5(C(=O)O)CC[C@]34C)[C@]2(C)CO)C(O)C(O)C1OC1OC(C)C(O)C(OC2OCC(O)C(O)C2O)C1O (stereo not given in full)
inactive: [1] | [2] -5.43% | [3] | [4] | [5]

O=C(NC1CCN(CC(F)(F)F)CC1)c1ccc(-c2cccc(F)c2)nc1
inactive: [1] | [2] -11% | [3] | [4] -3.14% | [5]

C=C(C(=O)O)[C@H]1C[C@]2(C)C(=O)CC[C@]23O[C@H]1C[C@@H]3C
inactive: [1] -1.57% | [2] -7.61% | [3] 1.8% | [4] 4.05% | [5]

CC(=O)O[C@@H]1C(O)C[C@@]2(C)C(CC[C@@H](C)C23Cc2c(O)cc4c(c2O3)CNC4=O)C1(C)C (stereo not given in full)
inactive: [1] 0.238% | [2] 1.81% | [3] | [4] -3.56% | [5] -7.87%

C=C1C(=O)OC[C@H]2C(C(=O)O)=CC3CC(C)(C)C[C@@]132 (stereo not given in full)
inactive: [1] | [2] 4.17% | [3] | [4] | [5]

C=C1CCC(OC(C)=O)C2(C)CC3OC(=O)C(C)=C3CC12 (stereo not given)
inactive: [1] -0.951% | [2] -10.1% | [3] | [4] 3.31% | [5] -1.87%

C=C1CC/C=C(/C(=O)O)CCC2C1CC2(C)C (stereo not given)
inactive: [1] -2.67% | [2] -4.76% | [3] | [4] 4.31% | [5]

CC12CC(O)C(O)C=C1c1cc(O)cc(O)c1C(=O)O2 (stereo not given)
inactive: [1] -7.12% | [2] -7.31% | [3] | [4] | [5]

CNc1nc(Nc2cn(C(C)(C)C#N)nc2C)ncc1C(F)(F)F
inactive: [1] 0.355% | [2] -5.29% | [3] | [4] 6.02% | [5] -4.77%

CC1(C)CC[C@]2(C(=O)O[C@@H]3O[C@H](CO)[C@@H](O)[C@H](O)[C@H]3O)[C@H](O)C[C@]3(C)C(=CCC4[C@@]5(C)CC[C@H](O[C@@H]6OC[C@@H](O)[C@H](O)[C@H]6O)[C@@](C)(C(=O)O)C5CC[C@]43C)[C@@H]2C1 (stereo not given in full)
inactive: [1] -8.24% | [2] -10.4% | [3] | [4] -4.94% | [5] 4.43%

Cc1oc(S(=O)(=O)N2CCCCC2)cc1NC(=O)Nc1ccccc1
inactive: [1] | [2] -1.71% | [3] | [4] | [5] -1.71%

CC1(C)OC(=O)C=C[C@@]2(C)C1CC(=O)[C@]1(C)C2CC[C@@]2(C)[C@H](c3ccoc3)OC(=O)[C@H]3O[C@]321 (stereo not given in full)
inactive: [1] -0.596% | [2] -1.27% | [3] | [4] | [5] -2.44%

C/C=C(/C)C(=O)O[C@@H]1C[C@@H](OC(=O)/C(C)=C\C)[C@@]2(C)C3C(=O)C=C(C)C2C3C1(C)C
inactive: [1] -3.44% | [2] -8.78% | [3] | [4] | [5] 4.88%

C/C(=C\CCC(C)CCO)C(=O)OC[C@H]1O[C@@H](O[C@@H]2OC=C(C(=O)O)[C@H]3CC[C@](C)(O)[C@@H]23)C(O)[C@@H](O)C1O (stereo not given in full)
inactive: [1] 3.02% | [2] 4.12% | [3] | [4] | [5]

CC1CC(=O)C2=C(O1)OC1(C)CCC3C(C)(C)C4OC4C(=O)C3(C)C1C2 (stereo not given)
inactive: [1] | [2] 1.32% | [3] | [4] | [5] -0.441%

CC1(C)CC[C@]2(C(=O)O[C@@H]3O[C@H](CO)[C@@H](O)[C@H](O)[C@H]3O)CC[C@]3(C)C(=CCC4[C@@]5(C)C[C@H](O)[C@H](O[C@@H]6O[C@H](C(=O)O)[C@@H](O)[C@H](O)[C@H]6O)[C@@](C)(CO)C5CC[C@]43C)C2C1 (stereo not given in full)
inactive: [1] -4.26% | [2] 1.87% | [3] | [4] -16.3% | [5]
